The results in this text go back to the supplement of paper PMC10681739.

For experiment [1], the target named is T1, ETS1 (UniProt P14921).
T1 sequence: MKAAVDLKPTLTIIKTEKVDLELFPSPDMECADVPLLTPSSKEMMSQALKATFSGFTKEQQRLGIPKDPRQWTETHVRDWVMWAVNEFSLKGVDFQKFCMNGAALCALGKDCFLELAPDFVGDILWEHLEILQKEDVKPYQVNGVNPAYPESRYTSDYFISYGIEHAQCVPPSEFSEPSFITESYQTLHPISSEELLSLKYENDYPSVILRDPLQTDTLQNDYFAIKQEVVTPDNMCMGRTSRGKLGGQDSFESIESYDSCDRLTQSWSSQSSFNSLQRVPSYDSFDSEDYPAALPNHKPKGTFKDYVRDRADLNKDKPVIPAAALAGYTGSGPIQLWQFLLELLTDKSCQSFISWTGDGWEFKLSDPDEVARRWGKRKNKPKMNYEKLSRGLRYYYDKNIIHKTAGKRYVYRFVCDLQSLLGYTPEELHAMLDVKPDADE
As to the kind of experiment: ETS1 binding intensity (PBM fluorescence), ETS1 alone (arbitrary fluorescence units); higher = stronger binding. Particulars: ETS1 concentration 1 nM; RUNX1 concentration 0 nM.

The target of experiment [2] is RUNX1 (UniProt Q01196). Description: RUNX1 binding intensity (PBM fluorescence), RUNX1 alone (arbitrary fluorescence units); higher = stronger binding. As to conditions: RUNX1 concentration 2 nM; ETS1 concentration 0 nM. The procedure: (§1)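 Cooperative gcPBM on 36-bp genomic probes with neighbouring ETS1 and RUNX1 sites. Recombinant human RUNX1 (2 nM) was incubated alone or with ETS1 (25 nM) and detected with anti-RUNX1 antibody plus Alexa488 secondary. Values are medians over 4 replicate spots; the RUNX1+ETS1 data were normalised to the RUNX1-only data. The probes sit in constant array flanks that are not printed.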
Chain of RUNX1 (Q01196 whole entry): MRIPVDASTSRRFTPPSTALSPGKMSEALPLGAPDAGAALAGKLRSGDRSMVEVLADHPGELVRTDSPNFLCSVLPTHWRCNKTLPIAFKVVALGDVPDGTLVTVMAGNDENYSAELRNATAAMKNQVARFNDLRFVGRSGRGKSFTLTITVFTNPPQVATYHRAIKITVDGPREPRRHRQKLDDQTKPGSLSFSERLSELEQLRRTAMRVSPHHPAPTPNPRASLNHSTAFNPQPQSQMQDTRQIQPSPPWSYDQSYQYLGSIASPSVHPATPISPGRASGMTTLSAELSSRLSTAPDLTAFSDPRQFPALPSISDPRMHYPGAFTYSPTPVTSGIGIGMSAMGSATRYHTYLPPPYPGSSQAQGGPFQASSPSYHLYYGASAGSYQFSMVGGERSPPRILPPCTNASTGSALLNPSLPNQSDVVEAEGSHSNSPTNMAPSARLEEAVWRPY

For experiment [3], the target named is T1, ETS1. As to the kind of experiment: ETS1 binding intensity (PBM fluorescence) in presence of RUNX1, normalised to ETS1-only experiment (arbitrary fluorescence units); higher = stronger binding. As to conditions: ETS1 concentration 1 nM; RUNX1 concentration 25 nM.
Experiment [4] has as its target RUNX1 (UniProt Q01196). As to the kind of experiment: RUNX1 binding intensity (PBM fluorescence) in presence of ETS1, normalised to RUNX1-only experiment (arbitrary fluorescence units); higher = stronger binding. As to conditions: RUNX1 concentration 2 nM; ETS1 concentration 25 nM. The procedure:
as §1
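Throughout, for RUNX1 binding intensity (PBM fluorescence) in presence of ETS1, normalised to RUNX1-only experiment: Full-length recombinant human ETS1 or RUNX1 bound to double-stranded 36-bp genomic probes on microarrays, detected by protein-specific primary antibody and Alexa488 secondary, spot fluorescence as median of four replicate spots.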
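Throughout, for RUNX1 binding intensity (PBM fluorescence), RUNX1 alone: Full-length recombinant human RUNX1 bound to double-stranded 36-bp genomic probes on a high-density microarray, scored as Alexa488 fluorescence per spot via anti-RUNX1 antibody, median of four replicate spots.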

Turning to GCAGGGACCGGAAGTCCATGGCTCTGCCGCAACCCT, the ETS1 binding intensity in the experiment with ETS1 [1] is 13400; in the experiment with ETS1 [3] it was 13700. The figures for the RUNX1 binding intensity in the experiment with RUNX1 [2] and with RUNX1 [4] were 738 and 1250, respectively.

For AGCTGAGAGCCTGCCGGAAGCCACAGCTTCTTCTCG, the values for the ETS1 binding intensity with ETS1 [1] and with ETS1 [3] were 4180 and 5670, respectively. The values for the RUNX1 binding intensity with RUNX1 [2] and with RUNX1 [4] were 801 and 1200, respectively.

For TTTGTAAGAGGAGGAAGTGGTTTGTAAGAGGAGAAA, the ETS1 binding intensity with ETS1 [1] was found to be 2180; with ETS1 [3], 3260. Besides, the RUNX1 binding intensity with RUNX1 [2] was 835; in the experiment with RUNX1 [4] it was 1270.

Consider GTCACCATTTCCGGGCCTCCGCGGTGTCCCCACCCC, for which the ETS1 binding intensity in the experiment with ETS1 [1] was determined as 2560; with ETS1 [3] it was 2870. Further, the RUNX1 binding intensity in the experiment with RUNX1 [2] turned out to be 1040; with RUNX1 [4], 2900.

Take CAAGAGCCGGAAGTCCCTTGTGCCGCAGTCCTTCCC: the ETS1 binding intensity is 5720 with ETS1 [1] and 6680 in the experiment with ETS1 [3]. Besides, the results for the RUNX1 binding intensity with RUNX1 [2] and with RUNX1 [4] were 800 and 1510, respectively.

For the sequence CATTGATCAAAGACAGGATGTGGTAACAGGCAGTTA, the figures for the ETS1 binding intensity in the experiment with ETS1 [1] and with ETS1 [3] were 8340 and 39500, respectively. Further, the RUNX1 binding intensity with RUNX1 [2] worked out at 760; in the experiment with RUNX1 [4], 3100.

On to AGTGGATAGCACTTCCTTCTCTTACCACAGTTCCTT, for which the results for the ETS1 binding intensity in the experiment with ETS1 [1] and with ETS1 [3] were 365 and 558, respectively. Moreover, the RUNX1 binding intensity is 1020 with RUNX1 [2] and 1610 with RUNX1 [4].

Turning to GAAAACTAAGCAGGATGTGGTCTCGGCTGGAGCCTG, the ETS1 binding intensity was 2730 in the experiment with ETS1 [1] and 5380 with ETS1 [3]. In addition, the RUNX1 binding intensity in the experiment with RUNX1 [2] amounted to 657; in the experiment with RUNX1 [4] it was 2020.

On to ACAAGGACTTCCGCCTCCCTGCGGTCCCTCCCCTAC, for which the values for the ETS1 binding intensity with ETS1 [1] and in the experiment with ETS1 [3] were 965 and 1380, respectively. Besides, the RUNX1 binding intensity with RUNX1 [2] was found to be 1110; with RUNX1 [4], 2720.

For GGGGACCGGAAAGGGAGGGGTGGGCCGCAGGCGCCG, the ETS1 binding intensity with ETS1 [1] is 786; in the experiment with ETS1 [3], 680. For the same sequence, the RUNX1 binding intensity with RUNX1 [2] was 766; with RUNX1 [4], 1150.

In the case of GCCGCGAGTTCCGCCGGGTGGACCACAAATCCCGAG, the ETS1 binding intensity stood at 373 in the experiment with ETS1 [1] and 451 with ETS1 [3]. In addition, the RUNX1 binding intensity in the experiment with RUNX1 [2] turned out to be 831; with RUNX1 [4] it was 904.

Turning to CAAGAGGAACCGGAACTTTGGAAACCACATTCTTAT, the ETS1 binding intensity in the experiment with ETS1 [1] came to 1400; with ETS1 [3], 4800. For the same sequence, the RUNX1 binding intensity with RUNX1 [2] amounted to 911; in the experiment with RUNX1 [4], 1480.

As for GAAGCGATATTTCCTCCTGGGGTTGACCGCCCCGTG, the values for the ETS1 binding intensity with ETS1 [1] and in the experiment with ETS1 [3] were 492 and 478, respectively. Further, the RUNX1 binding intensity is 761 with RUNX1 [2] and 1090 with RUNX1 [4].

In the case of CCCCTCAGCTTCCGGGTGCTGCGGCCGCGGCCGAGA, the figures for the ETS1 binding intensity with ETS1 [1] and with ETS1 [3] were 646 and 999, respectively. Also, the RUNX1 binding intensity with RUNX1 [2] was 827; in the experiment with RUNX1 [4], 1980.

In the case of CCCACTTCCTGTCCCTGCATGCTGTGGGGCAGGCAG, the ETS1 binding intensity with ETS1 [1] turned out to be 1500; with ETS1 [3] it was 1570. Also, the RUNX1 binding intensity in the experiment with RUNX1 [2] was 784; with RUNX1 [4] it was 2420.

Consider CTACTTTCCGGTCAACGCGGCCTGCGGTACCACCTC, for which the results for the ETS1 binding intensity with ETS1 [1] and with ETS1 [3] were 438 and 720, respectively. The figures for the RUNX1 binding intensity in the experiment with RUNX1 [2] and in the experiment with RUNX1 [4] were 1160 and 2720, respectively.

For the sequence ACTCCCTAGAGCAGGAAGCCTGTGGTTTGTAATTGG, the ETS1 binding intensity with ETS1 [1] was determined as 1140; in the experiment with ETS1 [3] it was 7950. In addition, the values for the RUNX1 binding intensity in the experiment with RUNX1 [2] and in the experiment with RUNX1 [4] were 1040 and 1480, respectively.

In the case of CTCCAGGGACAACCCGGAAACCACATTGCCCAGCGT, the ETS1 binding intensity with ETS1 [1] is 2230; with ETS1 [3], 6990. Besides, the RUNX1 binding intensity with RUNX1 [2] was 982; in the experiment with RUNX1 [4], 1500.

CCCCTCGCCCTTCCGCATTGCGGGTTACTTCGGTTG: the ETS1 binding intensity in the experiment with ETS1 [1] came out at 521; in the experiment with ETS1 [3], 591. For the same sequence, the RUNX1 binding intensity amounted to 1900 with RUNX1 [2] and 3510 with RUNX1 [4].

For TCTGATGTGCCTTCTTCCTGACCACAGCAACTACTA, the ETS1 binding intensity was 392 with ETS1 [1] and 511 in the experiment with ETS1 [3]. Moreover, the figures for the RUNX1 binding intensity in the experiment with RUNX1 [2] and with RUNX1 [4] were 1250 and 1270, respectively.

Regarding GTAGCTCCTCCCACTTCCCGTGGTTTTCGGTTGAAC, the ETS1 binding intensity with ETS1 [1] was found to be 564; with ETS1 [3], 916. Moreover, the RUNX1 binding intensity was 1240 with RUNX1 [2] and 2760 with RUNX1 [4].

Regarding CCACTGCTTCCGCCTTCTCTGCTGGCTGCGGGGAGC, the ETS1 binding intensity amounted to 545 with ETS1 [1] and 516 in the experiment with ETS1 [3]. Also, the RUNX1 binding intensity in the experiment with RUNX1 [2] was 904; with RUNX1 [4] it was 2210.

Consider TCAGCTGACACAGGAAGTGGTAAAGCTATTATCTGT, for which the ETS1 binding intensity with ETS1 [1] amounted to 9480; in the experiment with ETS1 [3] it was 16400. Further, the RUNX1 binding intensity was found to be 735 in the experiment with RUNX1 [2] and 2730 in the experiment with RUNX1 [4].

In the case of CTGGAGAGGATGTGGCCCCAGTGTGGTTCTGTAACT, the ETS1 binding intensity with ETS1 [1] was found to be 610; with ETS1 [3], 776. Also, the RUNX1 binding intensity with RUNX1 [2] worked out at 837; in the experiment with RUNX1 [4] it was 1170.

Turning to AACCCCAAAACGGAAACACCGGAGCCACAAGCTGAG, the ETS1 binding intensity with ETS1 [1] was found to be 731; in the experiment with ETS1 [3], 961. For the same sequence, the figures for the RUNX1 binding intensity in the experiment with RUNX1 [2] and with RUNX1 [4] were 900 and 1300, respectively.
